Measured values reported in PubChem BioAssay (Tox21).
Where “and” joins values, the source holds several entries; their conditions need not be identical. Equal entries are not always repeated. Records with an inconclusive call do not appear. Entries that show only a call come without a potency. Calls of active or inactive are those of the source. Calls come from the whole dose curve; as a rule, active = well fitted inhibition curve with a large enough effect in the repeat runs; inconclusive = weak or mixed curves; inactive = no such curve, though single readings can be large or run the other way.

Assay: qHTS assay to identify small molecule antagonists of the thyroid receptor (TR) signaling pathway (AID 743065); note: nearly all actives have a fitted effect of over 55% in size
Details: GH3.TRE-Luc, T3-stimulated luciferase inhibition, 23.5 h; series mostly up to 70.3 µM; activity, negative = inhibition: at the top concentration
Excerpt: U.S. Tox21 Program National Center for Advancing Translational Sciences [NCATS] NIH Chemical Genomics Center [NCGC] U.S. Environmental Protection Agency [EPA] National Institutes of Environmental Health Sciences [NIEHS] National Toxicology Program [NTP] U.S. Food and Drug Administration [FDA] Tox21 Assay Overview: Thyroid receptor (TR), a nuclear hormone receptor, plays an important role in development, proliferation, differentiation, metabolism, brain function, and cardiovascular system. […] To profile the Tox21 10K compound library in TR signaling, a cell-based GH3-TRE-Luc assay (GH3.TRE-Luc cell line, developed by the laboratory of Dr. Albertinka J. Murk, Wageningen University) was used to measure the inhibition of TR. GH3 (rat pituitary tumor) cells stably expressing a TR activity sensor consisting of two TR response elements and a luciferase reporter gene.
Tox21 Assay Protocol Summary: GH3.TRE-Luc cells were dispensed at 1500 cells/4 uL/well into 1536-well white solid bottom plates using a Multidrop Combi dispenser (Thermo Fisher Scientific Inc., Waltham, MA). After the assay plates were incubated at 37 C for 4 hours, 23 nL of library compound or DMSO controls was transferred to the assay plates by a pintool station (Kalypsys, San Diego, CA), followed by addition of 1 ul of T3 (1 nM, final concentration in the wells) to stimulate TR transactivation. The assay plates were incubated at 37 C for 23.5 h, and then 1 uL of CellTiter-Fluor reagent (Promega, Madision, WI) of measuring cytotoxicity was added to each well using a Bioraptr Flying Reagent Dispenser (FRD) workstation (Beckman Coulter, Indianapolis, IN, USA). The plates were incubated at 37 C and 5% CO2 for additional 30 min, and fluorescence intensity was measured by a ViewLux plate reader (PerkinElmer, Shelton, CT). For measuring luciferase reporter gene activity, 4 uL of ONE-Glo Luciferase Assay reagent (Promega) was added to each well using a Bioraptr FRD (Beckman Coulter), followed by 30 min incubation at room temperature. The luminescence intensity of plates was recorded by a ViewLux plate reader (PerkinElmer, Shelton, CT).
Potency is the fitted concentration of half-maximal effect.

Compound | Potency | activity, negative = inhibition
O=Cc1ccco1 | inactive | 
C[C@]12CCC(=O)C[C@@H]1CC[C@@H]1[C@@H]2CC[C@]2(C)[C@@H](O)CC[C@@H]12 | 48 µM (active) | 
O=[N+]([O-])c1cccc2ccccc12 | inactive | 
C=CC(=O)OCCO |  | -8.12% (inactive)
Cc1cc(C)cc(C)c1 | inactive | 
CCOc1cc(C=O)ccc1O | inactive | 
CC(C)(C)c1ccccc1O | inactive | 
C=CCN(CC=C)C(=O)C(Cl)Cl | inactive | 
CN(C)C(=O)Nc1ccc(Cl)cc1 | inactive | 
NNC(=S)NN | inactive | 
C#CCOS(=O)OC1CCCCC1Oc1ccc(C(C)(C)C)cc1 (stereo not given) | 4.33 µM (active) | 
c1cc(OCC2CO2)ccc1Cc1ccc(OCC2CO2)cc1 (stereo not given) | 24.4 µM (active) and 21.7 µM (active) | 
COP(=O)(OC)OC | inactive | 
Cc1ccc2c(c1N)C(=O)c1ccccc1C2=O | inactive | 
Cc1ccc(OP(=O)(Oc2ccc(C)cc2)Oc2ccc(C)cc2)cc1 | inactive | 
NNC(N)=S |  | 13.5% (inactive)
c1ccc(-c2cccc(-c3ccccc3)c2)cc1 |  | 0.76% (inactive)
Nn1cnnc1 | inactive | 
CC(C)Oc1cc(-n2nc(C(C)(C)C)oc2=O)c(Cl)cc1Cl | 67.6 µM (active) | 
CCN(CC)N=O | inactive | 

Compound | Potency | activity, negative = inhibition
Oc1cc(Cl)ccc1Oc1ccc(Cl)cc1Cl | 8.84 µM (active) | 
N#CC(Br)Br | inactive | 
CCN(CC)C(=O)SCc1ccc(Cl)cc1 | inactive | 
Nc1cccnc1 | inactive | 
N#Cc1cc(Br)c(O)c(Br)c1 | 68.5 µM (active) | 
CC(C)N(C(=O)SCC(Cl)=C(Cl)Cl)C(C)C | 53.8 µM (active) and 61.1 µM (active) | 
CCCCCCOC(=O)c1ccccc1C(=O)OCCCCCC | inactive | 
S=C1NCCN1 | inactive | 
C[C@]12CCC(=O)C(O)=C1CC[C@@H]1[C@@H]2CC[C@]2(C)C(=O)CC[C@@H]12 |  | -15.3% (inactive)
CCCCOCCOP(=O)(OCCOCCCC)OCCOCCCC | 24.4 µM (active) and 19.3 µM (active) | 
Cc1cccc(N)c1N | inactive | 
C1=Cc2cccc3cccc1c23 | inactive | 
CCC(C)(c1ccc(O)cc1)c1ccc(O)cc1 | 61.1 µM (active) | 
CC(C)NC(C)C | inactive | 
O=S(=O)(Oc1ccc(Cl)cc1)c1ccc(Cl)cc1 | inactive | 
O=c1oc2ccccc2c(O)c1C(CC(O)c1ccc(-c2ccc(Br)cc2)cc1)c1ccccc1 (stereo not given) | 29.8 µM (active) and 57.9 µM (active) | 
Nc1ccncc1 | inactive | 
c1ccc(NNc2ccccc2)cc1 | 68.6 µM (active) | 
CCCCC(CC)COC(=O)c1ccc(C(=O)OCC(CC)CCCC)c(C(=O)OCC(CC)CCCC)c1 (stereo not given) | inactive | 
Nc1c(Cl)cc([N+](=O)[O-])cc1Cl |  | 0.769% [at 95 µM] (inactive)
